# Assay outcomes: PubChem, National Center for Advancing Translational Sciences (NCATS)
# Shown are actives, neighbours in structure and some others; about 3.3% of the full set was active somewhere.
# PI5P4K alpha inh – blocks human PI5P4K alpha kinase activity; P48426; PI5P4Kalpha enzyme, ADP-Glo luminescence, 60 min; active compounds read low; max response, %; hit rate 1.2% among 330,000; active = max response of -50% or lower; also: value at the top dose of about 77 µM
# Target sequence (P48426 whole entry, looked up): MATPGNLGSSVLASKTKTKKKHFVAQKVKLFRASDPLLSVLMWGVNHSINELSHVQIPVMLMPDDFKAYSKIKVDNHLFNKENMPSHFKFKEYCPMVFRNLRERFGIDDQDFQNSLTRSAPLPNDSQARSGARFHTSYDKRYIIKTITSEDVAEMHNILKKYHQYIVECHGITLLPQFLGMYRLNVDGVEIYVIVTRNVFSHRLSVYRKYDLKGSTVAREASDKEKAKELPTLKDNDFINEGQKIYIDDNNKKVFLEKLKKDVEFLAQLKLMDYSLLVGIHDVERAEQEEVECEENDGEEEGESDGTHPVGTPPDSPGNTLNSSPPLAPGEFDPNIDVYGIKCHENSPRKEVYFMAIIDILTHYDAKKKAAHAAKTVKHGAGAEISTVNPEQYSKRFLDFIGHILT
#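 Single end-point luminescence (ADP-Glo) quantified ADP from PI5P4Kalpha turnover; ATP 5 microM final, 1 h at RT, 0.1% CHAPS and 0.28 mM EGTA in HEPES pH 7.4.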
# DRD3 antagonist – D3 dopamine receptor (human) antagonism. hit rate 2.5% among 360,000. max response, negative = inhibition, %. P35462. D3R cells, DiscoveRx beta-arrestin luminescence, antagonist mode; active compounds read low; in the data active = max response below about -50%
#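 Cells plated overnight at 1500 cells/well, then exposed to library compounds with dopamine controls for 90 minutes at 37 degrees C. DiscoveRx reagent added for 30–60 minutes at room temperature; luminescence read, quantitative HTS format.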
# D3 ag – activates the human D3 dopamine receptor. P35462. D3R DiscoveRx beta-arrestin cells, luminescence, 90 min. max activation, %. hit rate 0.58% among 410,000. AID 652048; in the data active = max activation above about 30%
#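 Cells at 1500/well, incubated overnight, then treated with pinned compounds (dopamine as control) for 90 min at 37 degrees C. DiscoveRx reagent added for 30 - 60 minutes at room temperature; luminescence read.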
# LDHA inh – blocks human lactate dehydrogenase A; P00338; purified LDHA, NADH/diaphorase-resazurin fluorescence; active compounds read low; activity change, % (values are at about 110 or 230 µM); hit rate 0.15% among 480,000; AID 1347041; in the data active = activity change below about -30%
#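 Human LDH5 (2 nM) was incubated with 0.06 mM NADH and 0.2 mM pyruvate for 5 min at room temperature in Tris pH 7.4. Remaining NADH was coupled through diaphorase/resazurin, and resorufin fluorescence was read at 0 and 20 min.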
# PI4K2A block – blocks human PI4K2A kinase activity; purified PI4K2A, ADP-Glo luminescence, 1 h; active compounds read low; activity change, negative = inhibition, % at 76.9 µM; hit rate 0.13% among 420,000; AID 1346378; in the data active = activity change below about -50%
#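 ADP-Glo luminescence measured ADP generated by PI4K2A enzyme (4 ug/mL before mixing) with 1.2 mM PI substrate (pre-mix) and 300 microM ATP (pre-mix). Tris pH7.5 buffer with MgCl2, Triton X-100; 1 h reaction at ambient temperature.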
# Numbers stand for hits; i = inactive; ? = inconclusive; nt = not tested or not shown.
SMILES,PI5P4K alpha inh,DRD3 antagonist,D3 ag,LDHA inh,PI4K2A block
COc1ccccc1N1CCN(CCS(C)(=O)=O)CC1,nt,nt,nt,i,nt
COc1cccc(-c2nc(C)c(C(=O)NCc3ccc(C(=O)O)cc3)s2)c1,nt,nt,nt,i,nt
N#Cc1nc(-c2cccs2)oc1N1CCN(Cc2ccccc2)CC1,nt,-74.7,i,i,i
CCn1c(CN2CCC(C)CC2)nc2cc(NC(=O)COc3ccc(C)cc3)ccc21,nt,nt,nt,i,nt
O=C(O)c1cccc(Cn2c(Cl)c(/C=N/NC(=O)c3ccccc3Cl)sc2=O)c1,i,i,i,i,i
COc1ccc(-c2noc3c2-c2nc(-c4cccc(C)c4)sc2CC3)cc1,i,i,59.5,i,i
CS(=O)(=O)c1ccc(C(=O)OCC(=O)NC(=O)NC2CCCCC2)cc1[N+](=O)[O-],nt,nt,nt,i,nt
COc1cccc(NC(=O)NNC(=O)CCc2ccc(O)c(O)c2)c1,i,i,66.9,i,i
O=C1c2ccccc2C(=O)N1CCc1c(-c2ccccc2)[nH]c2ccccc12,i,i,33,i,i
Cc1ccc(-c2nc(CC(=O)NCc3ccc(F)c(C)c3)cs2)o1,nt,nt,nt,i,nt
C1CCC(CC2CCCN2)CC1 (stereo not given),nt,nt,nt,i,nt
FC(F)(F)c1ccc(/C=N/Nc2cccc(Cl)c2)cc1,nt,nt,nt,i,nt
OC(c1ccccc1)(c1ccccc1)C1CCN(CCCOc2ccc(F)cc2)CC1,i,-95,i,i,i
O=C(Nc1ccc(F)cc1)c1ccc(CN2CCc3ccccc3C2)cc1,i,i,i,i,i
CN1CCC(=C2c3ccccc3C=Cc3ccccc32)CC1,i,-115,nt,i,i
CCOC(=O)C1(CC2CC2)CCN(Cc2ccc(OC)cc2F)CC1,i,-68.4,i,i,i
CCOC(=O)c1oc2ccccc2c1NC(=O)c1ccccc1OC,nt,i,50.3,i,i
COc1cccc(/C=N/NC(=O)c2cc(-c3cccn3C)n[nH]2)c1,i,-51,i,i,i
Cn1nc(-c2ccccc2F)c2cc(C(=O)N3CCN(c4ccccc4F)CC3)sc21,nt,nt,50.7,i,i
CCOc1ccc(OCCSc2nc3ccccc3[nH]2)cc1,nt,i,i,i,i
NNc1nc(-c2ccccc2Cl)nc2ccccc12,i,-92.1,i,i,i
COc1ccc(C(CNC(=O)c2cccc(S(=O)(=O)Nc3ccccc3OC)c2)N2CCCC2)cc1 (stereo not given),i,-65,i,i,i
CC1CCN(S(=O)(=O)c2ccc3c(c2)C(=NO)c2cc(S(=O)(=O)N4CCC(C)CC4)ccc2-3)CC1,i,i,55.4,i,i
CC(=O)Nc1sc2c(c1-c1nc3ccccc3s1)CCN(C(C)C)CC2,nt,nt,nt,i,i
Oc1c(C(Nc2cccc(C(F)(F)F)c2)c2ccncc2)ccc2cccnc12 (stereo not given),i,-53.6,i,i,i
SMILES,PI5P4K alpha inh,DRD3 antagonist,D3 ag,LDHA inh,PI4K2A block
c1ccc(-c2cn3c4ccccc4n(CCN4CCCCC4)c3n2)cc1,nt,nt,nt,i,nt
Clc1ccc(OCCCCCN2CCCC2)c(Br)c1,i,-52,i,i,i
CCCNC(=O)C1(C)CCCN(Cc2csc3ccccc23)C1 (stereo not given),i,-53,i,i,i
Cc1ccc2nc3c(cc2c1)CN(Cc1ccco1)C(=NCC1CCCO1)S3 (stereo not given),i,i,i,i,i
O=S(=O)(c1ccc2c(c1)OCCO2)N1CCN(S(=O)(=O)c2cccc(Cl)c2F)CC1,nt,nt,nt,i,nt
O=C(O)c1cccc(N/N=C/c2sc(N3CCOCC3)nc2-c2ccccc2)c1,?,i,i,i,i
CC1=Nc2ccccc2/C1=C/c1c(N)n2c(S(=O)(=O)CC(C)C)nsc2nc1=O,-65,i,i,?,i
Cc1[nH]c2ccccc2c1C(=O)c1cc2ccccc2o1,nt,nt,nt,i,nt
Cc1cc(Cl)ccc1OCC(=O)NNC(=O)C1CCN(c2ncnc3sc(C)c(C)c23)CC1,i,i,i,i,i
Clc1ccc(C2CC(c3ccco3)n3ncnc3N2)cc1Cl (stereo not given),i,-58,i,i,i
CCC(c1nnnn1C1CCCC1)N1CCN(C/C=C/c2ccccc2)CC1 (stereo not given),i,-61,i,i,i
Cc1ccc(-c2csc3c2NC(=O)CC3c2ccc(OCC(N)=O)cc2)cc1 (stereo not given),nt,nt,nt,i,nt
Cc1cc(S(=O)(=O)c2ccc([N+](=O)[O-])cn2)ccc1Br,i,-73,i,i,i
CCN(CC)S(=O)(=O)c1cccc(C(=O)Oc2cccnc2)c1,i,-53.1,i,i,i
CCN(CC)CCCN(Cc1cc2cc3c(cc2[nH]c1=O)OCO3)C(=S)NCCCOC,i,i,i,i,i
